Screening results deposited in PubChem by National Center for Advancing Translational Sciences (NCATS).
Shown are actives, neighbours in structure and some others; about 0.59% of the full set was active somewhere.
Vif-A3G inh – Vif-A3G binding inhibition; Q9HC16; HeLa A3G-eYFP + Vif (tagged APOBEC3G with the HIV-1 protein that degrades it), YFP fluorescence, overnight; Potency, µM (doses to about 46.1 µM), for the others: at the top dose activity, negative = active, actives largely listed as inhibitors; 410,000 compounds, 0.076% hits; AID 602310; note: potency is the fitted concentration of half-maximal effect; % is set by controls: 0 for no effect and ±100 for the full control effect; nearly all actives have a fitted effect of over 60% in size
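Read-out is eYFP fluorescence (Ex 488/Em 500-530) from Vif-expressing HeLa A3G-eYFP cells; more signal means A3G escaped Vif-mediated degradation. Cells plated overnight, compound pinned in, incubated overnight at 37 deg C.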
PTHR1 ag – activates the human parathyroid hormone receptor PTHR1; Q03431; HEK293 GP2 PTHR1 cells, GloSensor cAMP luminescence, 1 h; Potency, µM (series often up to 115 µM), without a hit: at the highest dose activation, actives largely listed as activators; 410,000 compounds, 0.075% hits; AID 743266; note: potency is the fitted concentration of half-maximal effect; nearly all actives have a fitted effect of over 55% in size
Target sequence (Q03431 whole entry, looked up): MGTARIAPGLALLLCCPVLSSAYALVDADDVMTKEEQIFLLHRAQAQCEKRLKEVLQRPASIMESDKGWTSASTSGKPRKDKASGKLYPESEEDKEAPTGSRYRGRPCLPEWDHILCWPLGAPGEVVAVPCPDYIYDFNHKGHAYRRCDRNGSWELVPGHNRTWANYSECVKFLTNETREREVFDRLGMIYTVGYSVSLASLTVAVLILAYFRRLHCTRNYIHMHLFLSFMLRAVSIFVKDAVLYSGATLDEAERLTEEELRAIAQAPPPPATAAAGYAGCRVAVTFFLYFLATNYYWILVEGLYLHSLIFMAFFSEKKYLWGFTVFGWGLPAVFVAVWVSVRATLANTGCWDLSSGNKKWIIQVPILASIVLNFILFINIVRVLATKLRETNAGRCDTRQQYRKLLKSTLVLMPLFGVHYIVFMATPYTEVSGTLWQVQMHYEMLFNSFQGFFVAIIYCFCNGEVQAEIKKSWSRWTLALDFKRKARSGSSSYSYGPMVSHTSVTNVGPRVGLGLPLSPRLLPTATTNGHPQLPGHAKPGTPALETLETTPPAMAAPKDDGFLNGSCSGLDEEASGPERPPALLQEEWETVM
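HEK-293-derived GP2 cells expressing PTHR1 and a GloSensor cAMP reporter, 3,000/well, plated overnight, given luciferin plus IBMX (each 0.5 mM as added) for 1 h at 37 °C, then compound for 1 h at 37 °C. Luminescence was read after 15 min at room temperature.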
LDHA inh – blocks human lactate dehydrogenase A | P00338 | purified LDHA, NADH/diaphorase-resazurin fluorescence; stronger effect = lower value | activity change, % (values are at about 110 or 230 µM) | 480,000 compounds, 0.15% hits | AID 1347041; in the data active = activity change below about -30%; inconclusive = mostly about -25% to -30%;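 note: plate controls were DMSO wells for no effect and wells without enzyme for full effect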
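Remaining NADH was detected by diaphorase (0.133 mg/mL) converting 37 µM resazurin to fluorescent resorufin, read at 0 and 20 minutes. The preceding 5-minute room-temperature reaction used 2 nM LDHA, 0.2 mM sodium pyruvate and 0.06 mM NADH at pH 7.4.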
Vif-APOBEC3F blk – inhibitors of Vif-A3F interaction. HeLa A3F-eYFP + Vif (tagged APOBEC3F with the HIV-1 protein that degrades it), YFP fluorescence increase. Potency, µM (highest dose often 46.1 µM), without a hit: top-dose activity, negative = active. 390,000 compounds, 0.2% hits. AID 602313; note: potency is the fitted concentration of half-maximal effect; % of control where 0% means no effect; nearly all actives have a fitted effect of over 65% in size
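Fluorescence increase (Ex 488/Em 500-530) after overnight compound treatment at 37 deg C flags inhibition of Vif-driven A3F-eYFP loss in stable HeLa A3F-eYFP/Vif cells seeded overnight beforehand.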
PINK1 modulator – modulators of PINK1 expression | PINK1 immunofluorescence, high-content cytometry, 24 h | Potency, µM (top dose mostly 76.6 µM), for the others: at the highest dose activation (PINK1 increase), hits mostly activators | 410,000 compounds, 0.2% hits | AID 624263; active = well fitted activation curve with a large enough effect; inconclusive = small, poorly fitted or top-dose-only effect; cell line not stated here; note: potency is the fitted concentration of half-maximal effect; % of control where 0% means no effect; nearly all actives have a fitted effect of over 65% in size
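PINK1 protein, normally rapidly degraded, was detected by immunofluorescence after 24 hour compound treatment of a stable cell line. Titration data (5 concentrations) came from laser-scanning cytometry, with CCCP-treated wells as controls.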
IDH1 R132H inh – blocks human mutant IDH1 R132H enzyme; IDH1-R132H enzyme, NADPH consumption, diaphorase/resazurin fluorescence; 390,000 compounds, 0.093% hits; O75874; AID 602179; Potency, µM (series often up to 76.6 µM), inactives show at the highest dose activity change, negative = inhibition, hits mostly inhibitors; note: potency is the fitted concentration of half-maximal effect; % is set by controls: 0 for no effect and ±100 for the full control effect; nearly all actives have a fitted effect of over 65% in size
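IDH1-R132H (0.5 ug/mL) preincubated 30 min with compound, then NADPH (0.016 mM) and alpha-KG (2 mM) added; 80 min at RT, pH 7.5. Remaining NADPH coupled via diaphorase/resazurin to fluorescence (540/590 nm); concentration-response curves normalized to no-enzyme control.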
Resorufin autofl – counter-screen for mutant IDH1 inhibitors: fluorescence interference | shares compounds with IDH1 R132H inh | Resorufin detection reagent fluorescence interference, cell-free | inhibition of signal, % at 51.2 µM | 750 tested, under 10 active;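 note: 0% = wells with normal resorufin and full inhibition = wells lacking resorufin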
IDH1 WT – wild-type IDH1 (human) inhibition counterscreen; shares compounds with IDH1 R132H inh; WT IDH1 enzyme, NADPH diaphorase/resazurin fluorescence; Potency, µM (highest dose often 115 µM), inactives show at the highest dose activity change, negative = inhibition, actives largely listed as inhibitors; 750 compounds, 9% hits; AID 623995;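 note: potency is the fitted concentration of half-maximal effect; 0% = full WT IDH1 enzyme control and full inhibition = no enzyme wells; nearly all actives have a fitted effect of over 55% in size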
IDH1 R132H conf – mutant IDH1 (human) inhibition, confirmed; shares compounds with IDH1 R132H inh; IDH1 R132H enzyme, NADPH diaphorase/resazurin fluorescence; Potency, µM (titrated, usually from 76.6 µM), without a hit: at the top dose activity change, negative = inhibition, actives largely listed as inhibitors; 750 compounds, 83% hits; note: potency is the fitted concentration of half-maximal effect; nearly all actives have a fitted effect of over 50% in size
Active calls of the source: *; i = inactive; ? = inconclusive; . = no result shown; [ ] = another dose, or the depositor's remark. Unless noted, calls come from the whole dose curve; as a rule, active = well fitted curve in the direction sought with a large enough effect; inconclusive = small, poorly fitted or top-dose-only effect, or another doubt; inactive = no such curve, though single readings can be large; an effect the other way counts as inactive or inconclusive.

SMILES | Vif-A3G inh | PTHR1 ag | LDHA inh | Vif-APOBEC3F blk | PINK1 modulator | IDH1 R132H inh | Resorufin autofl | IDH1 WT | IDH1 R132H conf
COc1ccc(C)cc1NC(=O)COC(=O)c1ccccc1C | . | . | 12 | . | . | . | . | . | .
Cc1cccc(NC(=O)c2cc(-c3cccs3)nc3ccccc23)n1 | . | . | 0 | . | . | . | . | . | .
CCOC(=O)c1oc2cc(OC(C)=O)ccc2c(=O)c1-c1ccc(OC)c(OC)c1 | -7% | -6% | -2 | 0% | 2% | 29µM* | -3 | 5% | 25µM*
Cc1ccc(-c2cc(C(=O)N(C)CC(=O)NC3CC3)c3ccccc3n2)cc1 | . | . | 0 | . | . | . | . | . | .
Cc1ccccc1NC(=O)CC(C)(C(=O)O)c1ccccc1 (stereo not drawn) | . | . | -3 | . | . | . | . | . | .
O=C(NC(Nc1nc2ccc([N+](=O)[O-])cc2s1)(C(F)(F)F)C(F)(F)F)c1ccccc1Cl | 5% | -55% | -4 | -21% | ? | ? | 9 | -5% | 22µM*
COc1ccc(C(O)(CN)C(F)(F)F)cc1OC (stereo not drawn) | . | . | 1 | . | . | . | . | . | .
O=C1c2ccccc2-c2cccnc21 | -7% | i | -7 | 1% | 0% | 29% | . | . | .
COCc1cccc(C(=O)NCc2ccc(C#N)cc2)c1 | . | . | 5 | . | . | . | . | . | .
COc1ccc(C2c3c(-c4ccccc4)n[nH]c3C(=O)N2c2ccc(C(=O)O)cc2)c(OC)c1 (stereo not drawn) | 1% | -5% | -8 | -2% | 1% | 40µM* | 6 | ? | 28µM*
CN1CC(c2ccccn2)C2(SC(=S)N(Cc3ccccc3)C2=O)C12C(=O)Nc1ccccc12 (stereo not drawn) | 4% | -15% | 5 | -7% | -6%[38.3 µM] | ? | -2 | -2% | 20µM*
Cc1cccc(-c2c3c(=O)n(C)c(=O)n(C)c3cn2-c2cc(N)c(Cl)cc2Cl)c1 | 6% | -37% | 20 | 2% | 1% | 35µM* | -2 | -21% | ?
CCC(=O)Nc1ccccc1-c1nc2ccccc2[nH]c1=O | -4% | -18% | -5 | -24% | 1% | 0% | . | . | .
CSc1nc2n(n1)C(c1ccccc1)C1=C(CCCC1=O)N2 (stereo not drawn) | . | . | -5 | . | . | . | . | . | .
Cc1ccc(-n2c(O)c(C=Nc3ccccc3-c3n[nH]c(=S)[nH]c3=O)c3ccccc3c2=O)c(C)c1 | 0% | -30% | -1 | -9% | -2% | ? | -5 | 79µM* | 35µM*
COc1ccc(-c2nc(Cc3ccccc3Cl)no2)cc1OC | . | . | 3 | . | . | . | . | . | .
O=[N+]([O-])c1ccc(-c2cc(-c3ccccc3)nc(-c3ccccc3)c2)cc1 | . | . | 9 | . | . | . | . | . | .
O=C(O)c1ccc(NS(=O)(=O)c2ccc(Cl)c(C(=O)Nc3ccccc3)c2)cc1 | 1% | -1% | -5 | 8% | 0% | -2% | . | . | .
C/C(=N\NC(N)=S)c1cc(-c2ccccc2)c(-c2ccccc2)s1 | 0% | -22% | -3 | 0% | 5% | ? | 0 | 1% | ?
COc1ccc(CN(C(=O)Cc2c[nH]c3ccccc23)C(C(=O)NC2CCCCC2)c2ccc(C)o2)cc1 (stereo not drawn) | 2% | -14% | 0 | -4% | . | -17% | . | . | .
CC(=O)Nc1ccc(Nc2nc3c(S(=O)(=O)c4cc(C)ccc4C)nnn3c3ccsc23)cc1 | 2% | i | 0 | 6% | 0% | -6% | . | . | .
CCOC(=O)C1CCCN(C(=S)NC2CCCC2)C1 (stereo not drawn) | 4% | i | -2 | -1% | 1% | ? | 1 | 11% | -2%
C/C(=N\NC(=O)CCc1ccccc1)c1ccc(C)cc1C | . | . | 7 | . | . | . | . | . | .
O=C1c2[nH]nc(-c3ccccc3O)c2C(c2cccc(OCc3ccccc3)c2)N1CCCO (stereo not drawn) | -15% | -13% | -19 | 5% | 0% | 45µM* | -11 | ? | 40µM*
Cc1ccc(-n2ncc3c(=O)[nH]c(SCC(=O)N4CCCc5ccccc54)nc32)cc1 | -6% | -22% | -5 | -7% | 1% | ? | -6 | 10% | 28µM*
SMILES | Vif-A3G inh | PTHR1 ag | LDHA inh | Vif-APOBEC3F blk | PINK1 modulator | IDH1 R132H inh | Resorufin autofl | IDH1 WT | IDH1 R132H conf
CCOC(=O)c1ccc(N2C(=O)c3n[nH]c(-c4ccco4)c3C2c2ccc(OC)cc2OC)cc1 (stereo not drawn) | 1% | -19% | 3 | -3% | ? | ? | 1 | -1% | ?
CN1CCN(NC(=O)c2cc(-c3ccc(Cl)s3)nc3ccccc23)CC1 | 1% | i | -18 | -22% | 0% | ? | -2 | 7% | -2%
COc1ccc(C(C(=O)NC2CCCC2)N(C(=O)c2snc(C(N)=O)c2N)c2cc(C)ccc2OC)cc1OC (stereo not drawn) | -10% | i | 5 | 13% | 4% | ? | 5 | 4% | 32µM*
CN(c1ccccc1)c1ccc(/C=C/[N+](=O)[O-])cc1 | -19% | -29% | -1 | ? | 0% | 29µM* | 2 | 71µM* | 22µM*
COC(=O)[C@@]12CCCCN1[C@H](c1ccc(-c3ccc(OC)cc3)c(OC)c1)[C@@H]1C(=O)N(C)C(=O)[C@@H]12 | -4% | -60% | 4 | -3% | 0% | 35µM* | 4 | 5% | 5µM*
Cc1ccc(-c2n[nH]c3c2C(c2ccccc2)N(c2ccc(C(=O)O)cc2)C3=O)cc1 (stereo not drawn) | 2% | -6% | -8 | 12% | 0% | 52µM* | -2 | -23% | 28µM*
